Laboratory results taken from PubChem BioAssay AID1240 (Sanford-Burnham Center for Chemical Genomics, 2008).
About 800 (1.6%) of roughly 50,000 compounds showed an effect of 50% or more. This excerpt belongs to a sample that is enriched for strong results.

Target: Bcl-2-like protein 10 (Homo sapiens) (UniProt Q9HD36)
Assay: TR3 peptide-Bcl-B binding displacers, biochemical primary FP assay, phenotype converters (AID 1240);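 further: 0% = Bcl-B with tracer peptide and DMSO and 100% = tracer peptide lacking Bcl-B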
Conditions: GST-Bcl-B / FITC-TR3 peptide fluorescence polarization; stronger effect = higher value; compound at 3.75 mg/L

Chain of Bcl-2-like protein 10 (Homo sapiens) (Q9HD36 whole entry, looked up): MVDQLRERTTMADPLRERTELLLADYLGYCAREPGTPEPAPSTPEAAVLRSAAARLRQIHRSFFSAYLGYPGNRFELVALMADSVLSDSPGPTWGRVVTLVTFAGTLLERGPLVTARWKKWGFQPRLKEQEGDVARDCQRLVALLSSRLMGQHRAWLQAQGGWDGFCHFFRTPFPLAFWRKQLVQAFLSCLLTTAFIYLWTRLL

Structure (SMILES) | displacement [%]
Cc1ccc(S(=O)(=O)N2CCN(C(=O)COc3ccc(Cl)cc3)CC2)cc1 | -15.1
N#C/C(=C/c1ccc(Cl)cc1)C(=O)Nc1cccc(Br)c1 | -9.8
COc1ccc(C2NCCc3c2[nH]c2ccccc32)cc1OC (centres undefined) | 8.4
O=C(NC1CCCCC1)c1ccc2nc3ccccc3nc2c1 | 81.5
COc1ccc(C(C)N(C)CCC(c2ccccc2)c2ccccc2)cc1OC (centres undefined) | 5.7
COc1ccc(Cc2noc(-c3ccccc3C)n2)cc1 | -6.7
O=C(NNC(=O)c1ccc2c(c1)OCO2)NC1CCCCC1 | 10.1
NS(=O)(=O)c1ccc(N/C=C/C(=O)c2ccc(Cl)c(Cl)c2)cc1 | 4.8
O=C(CSc1ccccn1)Nc1ccc(F)cc1 | -11.4
CCOc1ccccc1/C=C1/SC(NC(C)=O)=NC1=O | 12.9
c1ccc(C2=Nc3ccccc3NC(c3ccccc3)C2)cc1 (centres undefined) | -26.7
CC(=O)N(C)c1ccc(NC(=O)c2ccccc2[N+](=O)[O-])cc1 | -4
CCOC(=O)C1=C(C)N=c2s/c(=C\c3ccccc3Cl)c(=O)n2C1c1ccc(OC)c(OC)c1 (centres undefined) | 106
CCOC(=O)/C(C#N)=C\c1c(C)c(C)c(/C=C(/C#N)C(=O)OCC)c(C)c1C | 7.7
C=CCSc1nc(C)c2cc(OCC)ccc2n1 | 7.4
Cc1cc(/C=C2/SC(=O)NC2=O)c(C)n1-c1cccnc1 | 0.8
CCOc1ccc(Nc2ccc3noc4c3c2C(=O)c2ccccc2-4)cc1 | -2
COc1cc(/C=C(\C#N)c2nc3ccc(C)cc3[nH]2)cc(OC)c1O | -65.6
CCOC(=O)C1=C(C)N=c2s/c(=C\c3cc4c(cc3Cl)OCO4)c(=O)n2C1c1cccs1 (centres undefined) | -8.9
CCOC(=O)CC(=O)CSc1nc(C)c2cc(OCC)ccc2n1 | 67.2
Cc1cc(C=C2C(=O)c3ccccc3C2=O)c(C)n1-c1cccc(Cl)c1 | 180
Cc1ccc2oc(-c3cccc(NC(=O)/C=C/c4cccc([N+](=O)[O-])c4)c3C)nc2c1 | -24.7

Structure (SMILES) | displacement [%]
O=C(Nc1ccccc1)c1ccccc1N=Cc1ccc(Cl)c([N+](=O)[O-])c1 | 6.6
CC1(C)NN(c2ccccc2)C(=S)N1CN1CCOCC1 | 55.9
COC(=O)C1=C(C)N=c2s/c(=C\c3ccccc3Cl)c(=O)n2C1c1cccs1 (centres undefined) | 84.9
COc1ccc(CC(=O)Nc2cccc(NC(=O)c3cccc(Cl)c3)c2)cc1OC | -0.7
Cc1ccc(OCCOc2ccc(Br)cc2C=C2C(=O)NC(=S)NC2=O)cc1 | -23.5
O=C(Nc1sc2c(c1C(=O)Nc1ccccn1)CCCCC2)c1ccccc1 | 95
CCCCCOC(=O)C1=C(C)NC(=O)NC1c1ccc(Br)cc1 (centres undefined) | 8.5
COc1ccccc1C(=O)Nc1ccc2oc(-c3ccncc3)nc2c1 | 135
CCc1ccccc1NC(=O)c1cncc(Br)c1 | 5.4
CC1=C(C(=O)OCCc2ccccc2)C(c2ccccc2OCc2ccccc2)C2=C(CCCC2=O)N1 (centres undefined) | -6
Fc1ccc(-c2nnn(Cc3c(F)cccc3Cl)n2)cc1 | -6.4
O=C1/C(=C\Nc2cc(Cl)ccc2O)CCc2ccccc21 | 85.9
Nc1nonc1-c1ncc(-c2ccc(Br)cc2)nn1 | 30.1
Cc1ccc(-c2ccc(C(=O)Nc3ccc(N4CCOCC4)cc3)o2)cc1Cl | 10.8
O=C(Nc1ccncc1)c1cc2c(ccc3ccccc32)oc1=O | 9.6
Cc1ccc(N2C(=O)NC(=O)/C(=C\c3ccc(N(C)C)c(Br)c3)C2=O)cc1 | 10.1
O=c1nc(/C=C/c2ccc(-c3ccc([N+](=O)[O-])cc3Cl)o2)cc(C(F)(F)F)[nH]1 | 11.9
COc1cc(/C=C2\C(=O)NC(=O)N(c3ccc(C)cc3)C2=O)ccc1OCc1ccc([N+](=O)[O-])cc1 | 70
Cc1cc(C(=O)Nc2cccc(C)c2C)ccc1[N+](=O)[O-] | 15.9
CC(=O)Oc1ccc2c(c1)oc(=O)c1c3cc(OC(C)=O)c(OC(C)=O)cc3oc21 | 12.7
COc1ccc(C2=C/C(=C/c3ccc(Cl)cc3)C(=O)O2)cc1OC | 105
COc1ccccc1-c1coc2cc(OC(=O)c3cccc(Cl)c3)ccc2c1=O | 6.5

Structure (SMILES) | displacement [%]
CCOC(=O)C1=C(C)N=c2s/c(=C/c3ccc(I)o3)c(=O)n2C1c1ccccc1OC (centres undefined) | 14.5
CCOc1ccc(N2C(=O)S/C(=C\c3ccccc3OC)C2=O)cc1 | 32.7
CCOc1ccc(C(=O)Nc2cccc3nsnc23)cc1Br | 78.2
CCOc1cc(/C=C2\SC(=S)N(CC(=O)OC)C2=O)ccc1O | 122
N#Cc1c(-c2ccc(Br)cc2)cc(-c2ccc3c(c2)OCO3)c(C#N)c1N | 4.5
Cc1ccc(N[C@@H]2O[C@H](CO)[C@@H](O)[C@H](O)[C@@H]2O)cc1 | 11
COc1cc(/C=N/NC(=O)CSCc2ccc([N+](=O)[O-])cc2)cc(OC)c1OC | 1.6
Cc1oc2cc(OCC(=O)OCc3ccccc3)ccc2c(=O)c1-c1nc2ccccc2s1 | 11.3
Cc1cccc(NC(=O)/C(C#N)=C\c2ccc(Sc3ccccc3)o2)c1C | 74.9
Cc1ccccc1OCC(=O)N1N=C(c2ccc(F)cc2)CC1(O)C(F)(F)F (centres undefined) | -4.5
COc1cc(C(=O)NCc2cccc3ccccc23)cc(OC)c1OC | 9.9
O=C(c1ccc([N+](=O)[O-])cc1)N1CCN(CC2CC3C=CC2C3)CC1 (centres undefined) | -6.8
COc1cc(C(=O)Nc2nc3ccc4ccccc4c3s2)cc(OC)c1OC | 6.6
Nc1nnc2c(n1)-c1ccccc1C2=O | 1
COc1cc(/C=C2/SC(=S)N(CCC(=O)O)C2=O)cc(Br)c1O | -13.7
O=C1CNC(=O)c2c(ncn2Cc2ccccc2)N1 | -13.2
COc1nccc(NCc2ccccc2)c1C#N | -12.3
CCOC(=O)c1c(NC(=O)c2ccc(C(=O)c3ccccc3)cc2)sc2c1CCC2 | 10.7
O=C(/C=C/c1ccc(-c2ccccc2[N+](=O)[O-])o1)c1cc2ccccc2o1 | 44.1
Cc1cccc(N/C=C/C(=O)c2ccc(Cl)cc2)c1 | -2.2
